PubChem BioAssay (NCI)
Compounds without any hit were thinned out: in the full panel of roughly 79,000, 15% have a hit. Activity calls are given as the source filed them. No stated cut-off is given here; in the data, active means growth inhibition above about 70%; inactive means the rest.

Legend:
[1] = NCI Yeast Anticancer Drug Screen. Data for the rad52 strain (AID 147);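 further: 0% = growth of vehicle-treated control cultures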; conditions: S. cerevisiae rad52 mutant growth inhibition, active compounds read high
In short: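 DNA repair-defective yeast; compound exposure; growth scored against vehicle controls.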

[2] = NCI Yeast Anticancer Drug Screen. Data for the wt1 strain (AID 149);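 further: 0% = growth of vehicle-treated wt1 cultures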; conditions: S. cerevisiae wt1 strain (SPY 50644) growth inhibition, active compounds read high
In short: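 Yeast wt1 strain exposed to compounds; growth inhibition measured relative to vehicle-treated controls.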

[3] = NCI Yeast Anticancer Drug Screen. Data for the mgt1 strain (AID 153); conditions: S. cerevisiae mgt1 mutant growth inhibition, active compounds read high
In short: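 Growth inhibition relative to vehicle controls was scored for the mgt1 yeast strain after compound exposure.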

[4] = NCI Yeast Anticancer Drug Screen. Data for the rad50 strain (AID 155);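 further: 0% = growth of vehicle-only cultures of the same strain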; conditions: S. cerevisiae rad50 strain growth inhibition, active compounds read high
In short: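 Yeast carrying a defined DNA repair defect were exposed to test compounds, and growth was compared with vehicle-treated controls to give percent inhibition.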

[5] = NCI Yeast Anticancer Drug Screen. Data for the mec2-1 strain (AID 157); conditions: S. cerevisiae mec2-1 strain, active compounds read high
In short: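 Growth inhibition is read against vehicle-treated controls after compound exposure of the mec2-1 yeast strain, which is defective in DNA damage repair or cell cycle control.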

[6] = NCI Yeast Anticancer Drug Screen. Data for the sgs1 mgt1 strain (AID 161);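 further: 0% = growth of cultures given vehicle only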; conditions: S. cerevisiae sgs1 mgt1 strain, active compounds read high
In short: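 Percent growth inhibition was derived by comparing compound-exposed mutant yeast with vehicle-exposed cultures. The strain carries alterations in DNA damage repair.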

[7] = NCI Yeast Anticancer Drug Screen. Data for the cln2 rad14 strain (AID 165);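 further: 0% = growth equal to vehicle treated cultures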; conditions: S. cerevisiae cln2 rad14 strain, active compounds read high
In short: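 Growth inhibition, relative to vehicle-treated controls, is the read-out. The test organism is a yeast strain with defined genetic alterations, cln2 rad14.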

[8] = NCI Yeast Anticancer Drug Screen. Data for the bub3 strain (AID 167); conditions: S. cerevisiae bub3 mutant strain, active compounds read high
In short: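 Compounds were applied to a genetically altered yeast strain carrying a cell-cycle control defect. Growth inhibition was scored against vehicle-treated controls.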

[9] = NCI Yeast Anticancer Drug Screen. Data for the wt2 strain (AID 169);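 further: 0% = growth of vehicle-treated yeast cultures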; conditions: S. cerevisiae wt2 strain growth inhibition, active compounds read high
In short: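 Compound exposure of yeast; growth compared with vehicle controls; inhibition reported.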

[10] = NCI Yeast Anticancer Drug Screen. Data for the mlh1 strain (AID 171);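 further: 0% = growth of vehicle-treated control cultures of the same strain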; conditions: S. cerevisiae mlh1 strain growth inhibition, active compounds read high
In short: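 Compounds are applied to a genetically altered yeast strain, and its growth is compared with that of vehicle-treated cultures to give percent inhibition.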

[11] = NCI Yeast Anticancer Drug Screen. Data for the sgs1 strain (AID 173);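 further: 0% = growth of vehicle-only control cultures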; conditions: S. cerevisiae sgs1 mutant, active compounds read high
In short: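 Compounds applied to genetically altered yeast; growth compared with vehicle-treated cultures to give % inhibition.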

[12] = NCI Yeast Anticancer Drug Screen. Data for the mlh1 rad18 strain (AID 175); conditions: S. cerevisiae mlh1 rad18 strain growth inhibition, active compounds read high
In short: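 Cells of a genetically altered yeast strain, deficient in DNA damage repair, were treated with compound. Their growth was then compared with that of vehicle-treated cultures to give inhibition.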

[13] = NCI Yeast Anticancer Drug Screen. Data for the rad18 strain (AID 177); conditions: S. cerevisiae rad18 mutant growth inhibition, active compounds read high
In short: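 Compounds are applied to a repair-deficient yeast strain, and growth is compared with that of vehicle-treated cultures to give percent inhibition.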

[14] = NCI Yeast Anticancer Drug Screen. Data for the rad50EPP+ strain (AID 151);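 further: 0% = growth of vehicle-treated control cultures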; conditions: S. cerevisiae rad50 mutant strain, active compounds read high
In short: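 rad50EPP+ yeast treated with test compounds. Readout: growth vs vehicle control.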

[15] = NCI Yeast Anticancer Drug Screen. Data for the rad14 strain (AID 159);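 further: 0% = growth of vehicle-treated control cultures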; conditions: S. cerevisiae rad14 strain growth inhibition, active compounds read high
In short: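 Yeast cells carrying a defined DNA-repair defect were exposed to compounds, and growth inhibition was calculated relative to vehicle-treated control cultures.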

[16] = NCI Yeast Anticancer Drug Screen. Data for the CLN2oe strain (AID 163);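 further: 0% = growth of vehicle-only control cultures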; conditions: S. cerevisiae CLN2oe strain, active compounds read high
In short: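 Compound-treated yeast; growth vs vehicle ctrl = % inhibition. Genetically altered strain (cell-cycle control).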

[17] = at 5.0 µM (retest, dose inferred, filed as 0.5)
[18] = at 50.0 µM (retest, dose inferred, filed as 5.0)

Measured: growth inhibition

CCOC(=O)C1N=[N+](c2ccccc2)C(=O)/C1=C\n1c(=S)[nH]c2ccc([N+](=O)[O-])cc21 (stereo unspecified)
inactive: [1]; at 1.2 µM 0% | [1]; at 3.7 µM 1% | [1]; at 11.0 µM 2% | [1]; at 33.0 µM 0% | [1]; at 100.0 µM 9% | [2]; at 1.2 µM 1% | [2]; at 3.7 µM 3% | [2]; at 11.0 µM 2% | [2]; at 33.0 µM 3% | [2]; at 100.0 µM 6% | [3]; at 1.2 µM -1% | [3]; at 3.7 µM -1% | [3]; at 11.0 µM 0% | [3]; at 33.0 µM -11% | [3]; at 100.0 µM 5% | [4]; at 1.2 µM -6% | [4]; at 3.7 µM -14% | [4]; [17] 21% | [4]; at 11.0 µM -18% | [4]; at 33.0 µM 3% | [4]; at 50.0 µM 5.15% | [4]; at 100.0 µM 7% | [5]; at 1.2 µM 1% | [5]; at 3.7 µM 1% | [5]; [17] 13% | [5]; at 11.0 µM 2% | [5]; at 33.0 µM 7% | [5]; at 50.0 µM 17.2% | [5]; at 100.0 µM 9% | [6]; [17] -4% | [6]; [18] 63% | [6]; at 50.0 µM 19.9% | [7]; [17] 53% | [7]; at 50.0 µM 47.9% | [8]; at 1.2 µM -7% | [8]; at 3.7 µM 1% | [8]; at 11.0 µM 1% | [8]; at 33.0 µM 3% | [8]; at 50.0 µM 20.8% | [8]; at 100.0 µM 3% | [9]; at 1.2 µM 0% | [9]; at 3.7 µM 0% | [9]; at 11.0 µM -1% | [9]; at 33.0 µM 1% | [9]; at 100.0 µM 3% | [10]; at 1.2 µM 0% | [10]; at 3.7 µM 1% | [10]; at 11.0 µM 2% | [10]; at 33.0 µM 4% | [10]; at 100.0 µM 8% | [11]; at 1.2 µM 0% | [11]; at 3.7 µM 1% | [11]; at 11.0 µM -9% | [11]; at 33.0 µM 8% | [11]; at 100.0 µM 16% | [12]; [17] 24% | [12]; at 50.0 µM 5.05% | [13]; at 1.2 µM -2% | [13]; at 3.7 µM 1% | [13]; at 11.0 µM 3% | [13]; at 33.0 µM 7% | [13]; at 100.0 µM 15%
active: [4]; [18] 94% | [5]; [18] 96% | [7]; [18] 95% | [8]; [17] 97% | [8]; [18] 99% | [12]; [18] 94%

CC(=O)Nc1ccc2c(c1)Cc1cc(N=C3C=CC(=O)O3)ccc1-2
inactive: [1]; at 1.2 µM 11% | [1]; at 3.7 µM 27% | [14]; at 1.2 µM 37% | [3]; at 1.2 µM 9% | [3]; at 3.7 µM 19% | [3]; at 11.0 µM 67% | [4]; at 1.2 µM 9% | [4]; at 3.7 µM 31% | [4]; [17] 60% | [4]; at 50.0 µM 28.6% | [5]; at 1.2 µM 19% | [5]; at 3.7 µM 31% | [5]; at 50.0 µM 15.8% | [15]; at 1.2 µM 12% | [15]; at 3.7 µM 27% | [6]; [17] 54% | [6]; at 50.0 µM 49.1% | [16]; at 1.2 µM 6% | [16]; at 3.7 µM 16% | [16]; at 11.0 µM 47% | [7]; [17] 9% | [7]; at 50.0 µM 24.9% | [8]; at 1.2 µM -1% | [8]; at 3.7 µM 7% | [8]; [17] 32% | [8]; at 50.0 µM 29.5% | [9]; at 1.2 µM 0% | [9]; at 3.7 µM 18% | [10]; at 1.2 µM 12% | [10]; at 3.7 µM 25% | [11]; at 1.2 µM 14% | [11]; at 3.7 µM 34% | [12]; at 50.0 µM 0.7% | [13]; at 1.2 µM 12% | [13]; at 3.7 µM 31%
active: [1]; at 11.0 µM 85% | [1]; at 33.0 µM 99% | [1]; at 100.0 µM 99% | [14]; at 3.7 µM 77% | [14]; at 11.0 µM 96% | [14]; at 33.0 µM 99% | [14]; at 100.0 µM 99% | [3]; at 33.0 µM 99% | [3]; at 100.0 µM 99% | [4]; at 11.0 µM 81% | [4]; at 33.0 µM 99% | [4]; [18] 99% | [4]; at 100.0 µM 99% | [5]; [17] 87% | [5]; at 11.0 µM 89% | [5]; at 33.0 µM 99% | [5]; [18] 99% | [5]; at 100.0 µM 99% | [15]; at 11.0 µM 84% | [15]; at 33.0 µM 99% | [15]; at 100.0 µM 99% | [6]; [18] 99% | [16]; at 33.0 µM 99% | [16]; at 100.0 µM 99% | [7]; [18] 99% | [8]; at 11.0 µM 72% | [8]; at 33.0 µM 99% | [8]; [18] 99% | [8]; at 100.0 µM 98% | [9]; at 11.0 µM 93% | [9]; at 33.0 µM 99% | [9]; at 100.0 µM 95% | [10]; at 11.0 µM 93% | [10]; at 33.0 µM 99% | [10]; at 100.0 µM 99% | [11]; at 11.0 µM 92% | [11]; at 33.0 µM 99% | [11]; at 100.0 µM 99% | [12]; [17] 82% | [12]; [18] 99% | [13]; at 11.0 µM 91% | [13]; at 33.0 µM 99% | [13]; at 100.0 µM 99%
